In paper PMC5540273 (PLoS ONE, 2017):

tested on: DAPK1; details: concentration: 1 μM,replicates: in singlicate; n = 1
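Further: KINOMEscan kinase panel screen.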

Row | SMILES | %Inh [%]
1 | C[C@@H]1CCN(C(=O)CC#N)C[C@@H]1N(C)c1ncnc2[nH]ccc12 | 10
2 | CC(C)Nc1cc(-c2ccc3c(N)n[nH]c3c2)nc(N)n1 [GSK2221681] | 30
3 | CCN(CC)CCCCNc1ncc2cc(-c3c(Cl)cccc3Cl)c(NC(=O)NC(C)(C)C)nc2n1 | 0
4 | Cl.Oc1cc(-c2nc(-c3ccccc3)[nH]c2-c2ccncc2)ccc1Cl [SB-386023] | 0
5 | C[C@H]1Oc2cc(cnc2N)-c2c(nn(C)c2C#N)CN(C)C(=O)c2ccc(F)cc21 | 0
6 | Cl.Cl.Nc1nc(-c2ccc3c(N)n[nH]c3c2)cc(N2CCCC(NC(=O)c3ccccc3)C2)n1 (stereo not shown) [GSK2286775] | 28
7 | Cc1cc2cn[nH]c2cc1-c1cccc2c(N)c(C(N)=O)nnc12 | 9
8 | CCn1c(-c2nonc2N)nc2c(C#CC(C)(C)O)nc(OCCN)cc21.Cl.Cl [GSK902056] | 0
9 | C=CC(=O)Nc1cc2c(Nc3ccc(F)c(Cl)c3)ncnc2cc1OCCCN1CCOCC1 [GW781483] | 0
10 | Nc1nc(Nc2ccccc2)cc(-c2ccc3c(N)n[nH]c3c2)n1 [GSK2225749] | 34
11 | Cc1cc(C(=O)Nc2ccc(Oc3ccc4nc(NC(=O)C5CC5)cn4n3)cc2)nn1-c1ccccc1 | 0
12 | C[C@@H](Oc1cc(-c2cnn(C3CCNCC3)c2)cnc1N)c1c(Cl)ccc(F)c1Cl | 10
13 | NC(=O)c1cc(-c2ccccc2)cc2c(C3CCNCC3)c[nH]c12 [GSK301362] | 23
